Results taken from PubChem BioAssay (NCI).
Compounds without any hit were thinned out: in the full panel of roughly 79,000, 15% have a hit. Calls of active or inactive are those of the source. No stated cut-off is given here; in the data, active means growth inhibition above about 70%; inactive means the rest.

Experiment: NCI Yeast Anticancer Drug Screen. Data for the mec2-1 strain (AID 157)
Conditions: S. cerevisiae mec2-1 strain, at 5.0 µM (retest, dose inferred, filed as 0.5), active compounds read high
In short: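 Cells of the genetically defined mec2-1 yeast strain are incubated with test compound. Inhibition of growth is calculated against vehicle-treated controls.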

SMILES	growth inhibition
CC(=O)Oc1ccccc1C(=O)/C=C/c1ccccc1	7% (inactive)
CN(C)C(=S)/N=c1\ssc(=S)n1-c1ccccc1	39% (inactive)
CCOC(=O)C(NS(=O)(=O)c1ccccc1)(C(F)(F)F)P(=O)(OCC(C)C)OCC(C)C (stereo not drawn)	8% (inactive)
CC(C)Nc1nc(NC(C)C)c2cnn(-c3ccccc3)c2n1	1% (inactive)
CCCCCCCCC1(OCCCS(=O)(=O)O)COc2ccccc2OCCOCCOc2ccccc2OC1	-4% (inactive)
Oc1ccc2c(c1)Cc1ccccc1-2	0% (inactive)
CCOC(=O)N1C2C=CC(=O)C(C=C2)N1C(=O)OCC (stereo not drawn)	-9% (inactive)
CC(=O)OCc1ccc2c(c1)C(O)NC(=O)O2 (stereo not drawn)	2% (inactive)
CC(C)=CCc1ccc(O)cc1	5% (inactive)
CCCCCCCCC(=O)Cl	9% (inactive)
O=S1(=O)C(C(O)(c2ccccc2)c2ccccc2)CCCN1c1ccccc1 (stereo not drawn)	-8% (inactive)
CCCCCCCCCCCCNCC(=O)O	1% (inactive)
CC(C)=CCc1c2c(c(O)c3c(=O)c(-c4ccc(O)cc4O)coc13)C=CC(C)(C)O2	-13% (inactive)
O=C(CCC(O)(c1ccccc1)c1ccccc1)c1ccccc1	-13% (inactive)
CS(=O)(=O)OCCN(CCOS(C)(=O)=O)c1ccc(C=Nc2ccc(-c3csc(-c4ccc(Br)cc4)n3)cc2)cc1	43% (inactive)
O=P(O)(CN1CCN(CP(=O)(O)c2ccccc2)CCN(CP(=O)(O)c2ccccc2)CC1)c1ccccc1	4% (inactive)
CC(C)c1ccc2c(c1)CCC1C(C)(CN)CCCC21C (stereo not drawn)	0% (inactive)
Cc1ccc(S(=O)(=O)NNc2nc(N3CCOCC3)nc(N3CCOCC3)n2)cc1	2% (inactive)
O=C1OC(CC(=O)c2ccc(Cl)cc2Cl)C(Cl)=C1Cl (stereo not drawn)	8% (inactive)
CCOC(=O)c1ccc(-n2c(C)nc3ccc(Br)cc3c2=O)cc1	-1% (inactive)

SMILES	growth inhibition
CCN(CC)CCOc1ccc(C=C2c3ccccc3-c3ccccc32)cc1	99% (active)
Cc1nn(C(=O)c2ccccc2O)c2c1C(c1ccc(O)cc1O)SC(N)=N2 (stereo not drawn)	-1% (inactive)
CN(NC(=O)/C(=C/c1cc(Cl)cc(Cl)c1O)NC(=O)c1ccccc1)c1cnn(-c2ccccc2)c(=O)c1Cl	3% (inactive)
Cn1c(=S)c2[nH]c(SCc3ccncc3)nc2n(C)c1=O	0% (inactive)
O=C1N=c2ccc(Br)cc2=C1c1sc(=O)n(Cc2nc3ccccc3[nH]2)c1O	-11% (inactive)
N#C/C(=C\c1cccnc1)c1csc2ccccc12	8% (inactive)
Cc1nn(CCO)c(=O)c(C#N)c1C	5% (inactive)
CN(/N=C/c1ccc(C(=O)O)cc1)C1=NCCCCN1	-4% (inactive)
C=CCCCN1C(=O)C2C3c4ccccc4C(C=O)(c4ccccc43)C2C1=O (stereo not drawn)	8% (inactive)
CC(Cc1ccccc1)N1C(=O)C=CC1=O (stereo not drawn)	92% (active)
O=C(Nc1c(Cl)cc([N+](=O)[O-])cc1Cl)/C(=N\Nc1cccc(Cl)c1)c1c(O)c2ccccc2oc1=O	25% (inactive)
C/C(=N/O)c1ccc2c(c1)C(=NO)c1cc(/C(C)=N/O)ccc1-2	-10% (inactive)
CCCCCCCCCCCC(=O)NC(CCC(=O)O)C(=O)O (stereo not drawn)	-19% (inactive)
O=C1c2ccccc2C(=O)c2c1cccc2[N+](=O)[O-]	67% (inactive)
C/C=C\C=N\NC(N)=S	-3% (inactive)
Oc1c(Cl)cc(C(c2cc(Cl)c(O)c(Cl)c2)C(c2cc(Cl)c(O)c(Cl)c2)c2cc(Cl)c(O)c(Cl)c2)cc1Cl	99% (active)
S=C1NC2=C(CSC/C2=C\c2ccccc2)C(c2ccccc2)N1 (stereo not drawn)	-8% (inactive)
O=[N+]([O-])c1cccc2nc3ccccc3c(NCCNCCO)c12	95% (active)
COC12C=CC(CC1)c1c2c(O)c2ccncc2c1O (stereo not drawn)	-3% (inactive)

Same assay, conditions: S. cerevisiae mec2-1 strain, at 50.0 µM (retest, dose inferred, filed as 5.0), active compounds read high

SMILES	growth inhibition
CC(=O)Oc1ccccc1C(=O)/C=C/c1ccccc1	89% (active)
CN(C)C(=S)/N=c1\ssc(=S)n1-c1ccccc1	99% (active)
CCOC(=O)C(NS(=O)(=O)c1ccccc1)(C(F)(F)F)P(=O)(OCC(C)C)OCC(C)C (stereo not drawn)	-2% (inactive)
CC(C)Nc1nc(NC(C)C)c2cnn(-c3ccccc3)c2n1	69% (inactive)
CCCCCCCCC1(OCCCS(=O)(=O)O)COc2ccccc2OCCOCCOc2ccccc2OC1	74% (active)
Oc1ccc2c(c1)Cc1ccccc1-2	28% (inactive)
CCOC(=O)N1C2C=CC(=O)C(C=C2)N1C(=O)OCC (stereo not drawn)	61% (inactive)
CC(=O)OCc1ccc2c(c1)C(O)NC(=O)O2 (stereo not drawn)	13% (inactive)
CC(C)=CCc1ccc(O)cc1	98% (active)
CCCCCCCCC(=O)Cl	61% (inactive)
O=S1(=O)C(C(O)(c2ccccc2)c2ccccc2)CCCN1c1ccccc1 (stereo not drawn)	0% (inactive)
CCCCCCCCCCCCNCC(=O)O	60% (inactive)
CC(C)=CCc1c2c(c(O)c3c(=O)c(-c4ccc(O)cc4O)coc13)C=CC(C)(C)O2	97% (active)
O=C(CCC(O)(c1ccccc1)c1ccccc1)c1ccccc1	98% (active)
CS(=O)(=O)OCCN(CCOS(C)(=O)=O)c1ccc(C=Nc2ccc(-c3csc(-c4ccc(Br)cc4)n3)cc2)cc1	96% (active)
O=P(O)(CN1CCN(CP(=O)(O)c2ccccc2)CCN(CP(=O)(O)c2ccccc2)CC1)c1ccccc1	61% (inactive)
CC(C)c1ccc2c(c1)CCC1C(C)(CN)CCCC21C (stereo not drawn)	100% (active)
Cc1ccc(S(=O)(=O)NNc2nc(N3CCOCC3)nc(N3CCOCC3)n2)cc1	2% (inactive)
O=C1OC(CC(=O)c2ccc(Cl)cc2Cl)C(Cl)=C1Cl (stereo not drawn)	32% (inactive)
CCOC(=O)c1ccc(-n2c(C)nc3ccc(Br)cc3c2=O)cc1	-7% (inactive)

SMILES	growth inhibition
CCN(CC)CCOc1ccc(C=C2c3ccccc3-c3ccccc32)cc1	99% (active)
Cc1nn(C(=O)c2ccccc2O)c2c1C(c1ccc(O)cc1O)SC(N)=N2 (stereo not drawn)	47% (inactive)
CN(NC(=O)/C(=C/c1cc(Cl)cc(Cl)c1O)NC(=O)c1ccccc1)c1cnn(-c2ccccc2)c(=O)c1Cl	36% (inactive)
Cn1c(=S)c2[nH]c(SCc3ccncc3)nc2n(C)c1=O	-1% (inactive)
O=C1N=c2ccc(Br)cc2=C1c1sc(=O)n(Cc2nc3ccccc3[nH]2)c1O	8% (inactive)
N#C/C(=C\c1cccnc1)c1csc2ccccc12	91% (active)
Cc1nn(CCO)c(=O)c(C#N)c1C	16% (inactive)
CN(/N=C/c1ccc(C(=O)O)cc1)C1=NCCCCN1	25% (inactive)
C=CCCCN1C(=O)C2C3c4ccccc4C(C=O)(c4ccccc43)C2C1=O (stereo not drawn)	20% (inactive)
CC(Cc1ccccc1)N1C(=O)C=CC1=O (stereo not drawn)	99% (active)
O=C(Nc1c(Cl)cc([N+](=O)[O-])cc1Cl)/C(=N\Nc1cccc(Cl)c1)c1c(O)c2ccccc2oc1=O	25% (inactive)
C/C(=N/O)c1ccc2c(c1)C(=NO)c1cc(/C(C)=N/O)ccc1-2	99% (active)
CCCCCCCCCCCC(=O)NC(CCC(=O)O)C(=O)O (stereo not drawn)	-12% (inactive)
O=C1c2ccccc2C(=O)c2c1cccc2[N+](=O)[O-]	86% (active)
C/C=C\C=N\NC(N)=S	5% (inactive)
Oc1c(Cl)cc(C(c2cc(Cl)c(O)c(Cl)c2)C(c2cc(Cl)c(O)c(Cl)c2)c2cc(Cl)c(O)c(Cl)c2)cc1Cl	98% (active)
S=C1NC2=C(CSC/C2=C\c2ccccc2)C(c2ccccc2)N1 (stereo not drawn)	97% (active)
O=[N+]([O-])c1cccc2nc3ccccc3c(NCCNCCO)c12	99% (active)
COC12C=CC(CC1)c1c2c(O)c2ccncc2c1O (stereo not drawn)	81% (active)
